Source: PubChem BioAssay AID720597 (Broad Institute, 2013)
Results with a measured potency or affinity are listed apart. Active and inactive are the calls of the source.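 How the source made its calls: active means fitted half-maximal dose no more than twice the top valid tested dose, for compounds that lower signal; inconclusive means fit invalid, or curve flat with activity between -70 and -30; inactive means potency past limit, curve flat within ±30, or signal increasing.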

Biological target: NAD-dependent protein deacylase sirtuin-5, mitochondrial (Homo sapiens) (UniProt Q9NXA8)
Sequence (Q9NXA8 whole entry, looked up): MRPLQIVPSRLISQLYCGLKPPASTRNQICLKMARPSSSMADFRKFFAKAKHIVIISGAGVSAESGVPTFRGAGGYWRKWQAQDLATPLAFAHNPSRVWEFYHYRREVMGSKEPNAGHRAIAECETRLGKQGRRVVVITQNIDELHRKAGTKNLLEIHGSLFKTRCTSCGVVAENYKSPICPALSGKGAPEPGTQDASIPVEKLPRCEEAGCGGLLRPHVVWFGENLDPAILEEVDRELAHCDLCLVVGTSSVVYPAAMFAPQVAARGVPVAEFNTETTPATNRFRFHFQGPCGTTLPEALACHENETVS
Assay: SIRT5 deacylase inhibitors, dose response, biochemical, fluorescence imaging, cherry-pick, set 6 (AID 720597);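 further: lower AMC signal can also come from blocking the trypsin step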
Conditions: Purified SirT5, succinyl-peptide-AMC/trypsin fluorescence; series mostly up to 15 µM

outcome, inactive:
COc1ccc(S(=O)(=O)N(C)C[C@@H]2OCCCC[C@H](C)Oc3ccc(NS(=O)(=O)c4ccc(C)cc4)cc3C(=O)N([C@H](C)CO)C[C@H]2C)cc1, Cc1ccc(S(=O)(=O)N(C)C[C@H]2OCCCC[C@@H](C)Oc3ccc(NS(=O)(=O)c4ccc(Cl)cc4)cc3C(=O)N([C@H](C)CO)C[C@H]2C)cc1, C[C@@H]1CN([C@@H](C)CO)C(=O)c2cc(NC(=O)C3CC3)ccc2O[C@@H]1CN(C)S(=O)(=O)c1cn(C)cn1, Cc1noc(C)c1NC(=O)Nc1cccc2c1O[C@H](CN(C)Cc1ccc(Oc3ccccc3)cc1)[C@H](C)CN([C@H](C)CO)C2=O, O=C(CCN1CCCCC1)N[C@H]1CC[C@@H](CC(=O)N2CCC(Cc3ccccc3)CC2)O[C@@H]1CO, Cc1ccc(S(=O)(=O)Nc2ccc3c(c2)C(=O)N([C@H](C)CO)C[C@@H](C)[C@@H](CN(C)Cc2ccc(C(F)(F)F)cc2)OCCCC[C@H](C)O3)cc1, C[C@@H]1CN([C@@H](C)CO)S(=O)(=O)c2ccc(C#Cc3ccc(F)cc3)cc2O[C@H]1CN(C)C(=O)NC1CCCCC1, CCS(=O)(=O)N1CC(=O)N2[C@H](CO)[C@H](c3ccc(C4=CCCCC4)cc3)[C@@H]2C1, CC(C)CC#Cc1ccc2c(c1)O[C@H](CN(C)C(=O)NC1CCCC1)[C@@H](C)CN([C@@H](C)CO)S2(=O)=O, C[C@H]1CCCCO[C@H](CN(C)Cc2ccc(C(F)(F)F)cc2)[C@@H](C)CN([C@@H](C)CO)C(=O)c2cc(NS(=O)(=O)c3ccc(Cl)cc3)ccc2O1, CCCC#Cc1ccc([C@H]2[C@@H](CO)N3CCCCN(S(=O)(=O)Cc4ccccc4)C[C@@H]23)cc1, Cc1noc(C)c1NC(=O)Nc1cccc2c1O[C@@H](CN(C)Cc1ccc(Oc3ccccc3)cc1)[C@@H](C)CN([C@@H](C)CO)C2=O, CCCC#Cc1ccc([C@@H]2[C@@H](CO)N3CCCCN(S(=O)(=O)Cc4ccccc4)C[C@@H]23)cc1, CC(C)CC#Cc1ccc2c(c1)O[C@@H](CN(C)Cc1ccccc1F)[C@H](C)CN([C@H](C)CO)S2(=O)=O, C[C@@H]1CN([C@H](C)CO)C(=O)c2cc(-c3ccc(F)cc3)cnc2O[C@H]1CN(C)C(=O)Cc1ccccn1, Cc1ccc(S(=O)(=O)N(C)C[C@@H]2OCCCC[C@H](C)Oc3ccc(NS(=O)(=O)c4ccc(Cl)cc4)cc3C(=O)N([C@@H](C)CO)C[C@H]2C)cc1, O=C(CCN1CCCCC1)N[C@@H]1CC[C@H](CC(=O)N2CCC(Cc3ccccc3)CC2)O[C@H]1CO, C[C@@H]1CCCCO[C@@H](CN(C)Cc2ccc(C(F)(F)F)cc2)[C@H](C)CN([C@@H](C)CO)C(=O)c2cc(NS(=O)(=O)c3cccs3)ccc2O1, COc1ccc(S(=O)(=O)N(C)C[C@H]2Oc3ncc(/C=C/c4ccccc4)cc3C(=O)N([C@H](C)CO)C[C@@H]2C)cc1, COCC(=O)N1[C@H](C#N)[C@H](c2ccccc2-c2cccc(F)c2)[C@H]1CO, CCCC#Cc1ccc([C@H]2[C@@H](CO)N3CCCCN(S(=O)(=O)Cc4ccccc4)C[C@H]23)cc1, CN(C[C@H]1[C@@H](c2ccc(C3=CCCC3)cc2)[C@@H](CO)N1CCC(F)(F)F)S(C)(=O)=O, COc1ccc(S(=O)(=O)Nc2ccc3c(c2)C(=O)N([C@@H](C)CO)C[C@H](C)[C@@H](CN(C)Cc2ccc(Oc4ccccc4)cc2)O3)cc1, C[C@@H]1CN([C@H](C)CO)S(=O)(=O)c2ccc(C#C[C@@H](C)O)cc2O[C@@H]1CN(C)Cc1ccc(-c2ccccc2)cc1, C[C@H]1CN([C@@H](C)CO)C(=O)c2cc(NC(=O)CCCCCC(=O)Nc3ccccc3N)ccc2O[C@H]1CN(C)Cc1ccc(Cl)c(Cl)c1, C[C@@H]1CN([C@@H](C)CO)S(=O)(=O)c2ccc(C3=CCCCC3)cc2O[C@@H]1CN(C)S(=O)(=O)c1ccc(F)cc1, Cc1cccc(-c2ccc([C@H]3[C@H](CO)N4CCCCN(S(=O)(=O)c5cccc(C)c5)C[C@@H]34)cc2)c1, CC(C)NC(=O)Nc1ccc2c(c1)C(=O)N([C@@H](C)CO)C[C@H](C)[C@H](CN(C)C(=O)NC(C)C)OCCCC[C@@H](C)O2
